The nature of test [1]: NCI Yeast Anticancer Drug Screen. Data for the rad50 strain (AID 155).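 Also: 0% = growth of vehicle-only cultures of the same strain.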 The settings on record: S. cerevisiae rad50 strain growth inhibition; at 50.0 µM; stronger effect = higher value. Put shortly: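 Yeast carrying a defined DNA repair defect were exposed to test compounds, and growth was compared with vehicle-treated controls to give percent inhibition.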
Test [2] in a line: NCI Yeast Anticancer Drug Screen. Data for the mec2-1 strain (AID 157). The settings on record: S. cerevisiae mec2-1 strain, at 50.0 µM, stronger effect = higher value. Put shortly:
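Mutant yeast (mec2-1) grown with compound; growth inhibition relative to vehicle control reported.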

Test [3] can be described thus: NCI Yeast Anticancer Drug Screen. Data for the sgs1 mgt1 strain (AID 161).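 Also: 0% = growth of cultures given vehicle only.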 The settings on record: S. cerevisiae sgs1 mgt1 strain, at 50.0 µM, stronger effect = higher value. In outline: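 This yeast growth screen uses a strain with defined DNA-repair lesions; compound-treated growth is compared with vehicle-treated growth.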
Test [4] in a line: NCI Yeast Anticancer Drug Screen. Data for the cln2 rad14 strain (AID 165).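 Also: 0% = growth equal to vehicle treated cultures.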 The settings on record: S. cerevisiae cln2 rad14 strain, at 50.0 µM, stronger effect = higher value. In outline: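 Readout is yeast growth inhibition versus vehicle-treated controls, using a strain with cln2 and rad14 alterations exposed to compound.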
A short description of test [5]: NCI Yeast Anticancer Drug Screen. Data for the bub3 strain (AID 167). The conditions noted are these: S. cerevisiae bub3 mutant strain, at 50.0 µM, stronger effect = higher value. Put shortly:
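Compounds were applied to a genetically altered yeast strain carrying a cell-cycle control defect. Growth inhibition was scored against vehicle-treated controls.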

The nature of test [6]: NCI Yeast Anticancer Drug Screen. Data for the mlh1 rad18 strain (AID 175). The conditions noted are these: S. cerevisiae mlh1 rad18 strain growth inhibition; at 50.0 µM; stronger effect = higher value. Put shortly:
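Genetically defined yeast (DNA repair-deficient) exposed to compounds; growth inhibition determined relative to vehicle.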

The panel holds about 79,000 compounds, 15% with a hit somewhere; the sample as a whole holds those more often. Unmarked numbers belong to inactive results. Active and inactive are the calls of the source. Rule as the data show it: active = growth inhibition above about 70%; inactive = the rest.

For `CC1CN(C(=O)C2CCCN(CCc3ccccc3)C2)CC(C)O1` (stereo unspecified), the growth inhibition in test [1] was 25.4%; in test [2], 2.65%; in test [3] it was 52.7%; in test [4], 14.8%; in test [5], 2%; in test [6], 22.7%.

For `O=C(O)c1ccc2c(c1)Cc1ccccc1-2`, the growth inhibition in test [1] was 30.5%; in test [2], 47.9%; in test [3], 51.3%; in test [4], 45.1%; in test [5], 35.6%; in test [6], 42%.

`ClC(Cl)(Cl)C1CCC2CCCC21` (stereo unspecified): the growth inhibition was 4.15% in test [1]; -24.1% in test [2]; -3.45% in test [3]; 6.1% in test [4]; -9.1% in test [5]; -0.8% in test [6].

As for `COc1ccc(CCl)c(C)c1OC`, the growth inhibition in test [1] is 32.7%; in test [2] it was 5.75%; in test [3], 18.9%; in test [4], 2.75%; in test [5], 16.1%; in test [6], -10.7%.

As to `CCCC1(c2ccccc2)CNC(=O)NC1`, the growth inhibition in test [1] is -3.8%; in test [2] it was 19.5%; in test [3], 1.8%; in test [4], -9%; in test [5] it was 3.25%; in test [6], -2.95%.

As for `CCOC(=O)CC1CC(C)(C(=O)OCC)C(=O)CC1=O` (stereo unspecified), the growth inhibition was -21.1% in test [1]; -4.9% in test [2]; -11% in test [3]; 8.35% in test [4]; 7.5% in test [5]; 0% in test [6].

As for `O=C1c2ccccc2-c2nc(-c3cccnc3)cc3c2c1nc1ccccc13`, the growth inhibition in test [1] was 32.7%; in test [2], 24.4%; in test [3], 34.4%; in test [4], 23%; in test [5], 24.7%; in test [6], 39%.

Take `O=C1NC(N2CCCCC2)=N/C1=C\c1ccccc1`: the growth inhibition in test [1] is 25.7%; in test [2] it was -8.45%; in test [3] it was -6.1%; in test [4] it was 23.7%; in test [5] it was -10.5%; in test [6] it was -16.4%.

Consider `Cc1[nH]c(=O)n2c(C)nnc2c1C(=O)O`, for which the growth inhibition was -5.3% in test [1]; -4.15% in test [2]; 1.95% in test [3]; -10.2% in test [4]; -2.7% in test [5]; -1.55% in test [6].

Take `C/C=C/C(=O)OCCCCCCCCCCCC`: the growth inhibition in test [1] was -41.1%; in test [2] it was -39%; in test [3], -18.8%; in test [4], -16.8%; in test [5] it was -15.6%; in test [6], -39.8%.

As to `CSc1ccc(C(=O)c2ccc(SC)cc2)cc1`, the growth inhibition in test [1] was 5.65%; in test [2], 15.8%; in test [3], 16.2%; in test [4] it was -12.8%; in test [5] it was -4.25%; in test [6] it was -17.2%.

`CC(C#N)N(C)c1c([N+](=O)[O-])c(=O)n(C)c(=O)n1C` (stereo unspecified): the growth inhibition in test [1] is -5.85%; in test [2], -13.3%; in test [3] it was -5.4%; in test [4], -14.9%; in test [5], -2.7%; in test [6], -20.7%.

Regarding `C=C(CBr)CCCOCc1ccccc1`, the growth inhibition was 10.8% in test [1]; -7.25% in test [2]; -7.15% in test [3]; 2.1% in test [4]; -5.35% in test [5]; -7.55% in test [6].

Turning to `Nc1ccc(S(=O)(=O)Nc2nccs2)cc1`, the growth inhibition is -0.6% in test [1]; -17.2% in test [2]; -3.7% in test [3]; 6.05% in test [4]; -1.85% in test [5]; -3.4% in test [6].

`Cc1c(C(=O)CC2OC(=O)C(Cl)=C2Cl)c2ccccc2n1C(=O)Nc1ccc(Cl)cc1` (stereo unspecified): the growth inhibition in test [1] is 15.8%; in test [2], -6.75%; in test [3], 11.1%; in test [4], -32.4%; in test [5], 5.05%; in test [6] it was 5.3%.

Take `Cc1ccc(S(=O)(=O)Nn2c(-c3ccccc3)c(C#N)c(-c3ccc([N+](=O)[O-])cc3)c(C#N)c2=O)cc1`: the growth inhibition in test [1] is -0.65%; in test [2], 16.2%; in test [3], 8.6%; in test [4], 11.6%; in test [5], 20.1%; in test [6], 37%.

Consider `Cc1ccc(N(C)C(=O)Nc2ccccc2)c(C)c1`, for which the growth inhibition in test [1] is 4.1%; in test [2] it was 3.6%; in test [3], 8.6%; in test [4] it was -20.6%; in test [5], 4.55%; in test [6] it was -12.8%.

For the compound `CN(C)CC1CC=CCC1CN(C)C` (stereo unspecified), the growth inhibition is -19.8% in test [1]; 0% in test [2]; -5.6% in test [3]; -15.7% in test [4]; 6.85% in test [5]; -8.7% in test [6].

`COC(=O)c1c(-c2ccc3c(c2)OCO3)cn(C)c1C`: the growth inhibition in test [1] was 5.7%; in test [2], 1.85%; in test [3], 24.6%; in test [4], -5.25%; in test [5], 7.55%; in test [6], 11.6%.

`COc1cc2cnc3c4ccccc4ccc3c2cc1OC`: the growth inhibition was -48.5% in test [1]; -18.1% in test [2]; -1.7% in test [3]; 4.2% in test [4]; -2.85% in test [5]; -9.3% in test [6].

Regarding `Cc1cc(Cl)ccc1NC(=O)Nc1c(Oc2ccc(Cl)cc2)ccc(Cl)c1S(=O)(=O)O`, the growth inhibition is 76.8% (active) in test [1]; 36.8% in test [2]; 55.5% in test [3]; 3.85% in test [4]; -0.75% in test [5]; 45.9% in test [6].
